The whole screen tested about 96,000 compounds, of which about 20,000 (21%) were called active. The list is a sample of the results. Values without a mark were called inactive.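 The calls were made as follows: active = CYP2C19 inhibition above a set limit at 5 µM in the primary screen (cut at about 50% in these data); inactive = the rest.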
Each compound was assayed against Cytochrome P450 2C19 (Homo sapiens) (UniProt P33261) (assay: blockers of cytochrome P450 2C19 activity – biochemical, luminescence, ADME assay, primary screen (AID 778;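 also: plate controls were negative control wells for no effect and 2.5 mM tranylcypromine positive control for full effect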)). Details: CYP2C19 Supersomes, luciferin-H EGE luminescence, 30 min; at 5 µM; stronger effect = higher value.
Cytochrome P450 2C19 (Homo sapiens), sequence (P33261 whole entry, looked up): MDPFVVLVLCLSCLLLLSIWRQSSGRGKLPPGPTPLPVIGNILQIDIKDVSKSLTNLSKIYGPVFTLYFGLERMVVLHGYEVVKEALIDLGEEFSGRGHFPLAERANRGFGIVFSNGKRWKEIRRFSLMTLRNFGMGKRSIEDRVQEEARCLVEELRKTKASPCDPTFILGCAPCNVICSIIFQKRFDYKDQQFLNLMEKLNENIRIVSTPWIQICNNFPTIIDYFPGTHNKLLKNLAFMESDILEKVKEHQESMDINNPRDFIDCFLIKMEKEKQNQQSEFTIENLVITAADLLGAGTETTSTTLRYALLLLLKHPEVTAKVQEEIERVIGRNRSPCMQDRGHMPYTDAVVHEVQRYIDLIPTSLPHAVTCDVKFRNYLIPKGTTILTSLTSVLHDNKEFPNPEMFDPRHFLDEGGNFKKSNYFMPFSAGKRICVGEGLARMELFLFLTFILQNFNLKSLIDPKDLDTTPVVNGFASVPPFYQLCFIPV

Point of comparison: `Cc1ccc2nc3n(c(=O)c2c1)CCC3`, inhibition -4.2%. Against it:
- CCOC(=O)c1c(NC(=O)c2cccs2)sc(C)c1C — lower, -10.4%
- CCc1nnc(NC(=O)c2cccs2)s1 — higher, 14.6%
- CN1CCN(CC(=O)Nc2sc3c(c2C#N)CCC(C(C)(C)C)C3)CC1 (centres undefined) — higher, 26.1%
- O=C(Cc1ccc(F)cc1)NC1CCCC1 — higher, 43.4%
- CN(CC(=O)NC1CCCCC1)S(=O)(=O)c1ccc(Br)s1 — higher, 11.4%
- Cc1cccc(-n2c(O)c(C=Nc3ccccc3N)c(=O)[nH]c2=O)c1 — higher, -2.2%
- C=CCNC(=O)CCCC(=O)NCC=C — higher, 0.1%
- O=C(CNC(=O)c1ccco1)OCC(=O)c1ccccc1 — higher, 17.9%
- CCN(CC)c1ccc(C(=O)OCC(=O)c2ccco2)cc1 — higher, 8.1%
- CCCC(=O)C1=C(N(C)c2ccccc2)CC(C)(C)C(C(=O)OC)C1=O (centres undefined) — higher, 14.5%
- CC1CCN(C(=O)Cn2cc(C(=O)c3ccco3)c3ccccc32)CC1 — higher, 17.1%
- CCC(C(=O)N1CCOCC1)n1c(C(=O)OC)cc2occc21 (centres undefined) — higher, 35.4%
- CCOC(=O)c1cc2occc2n1CC(=O)N1CCN(C(=O)c2ccco2)CC1 — higher, -4%
- CC1CCN(C(=O)CN(c2ccc(Oc3ccccc3)cc2)S(C)(=O)=O)CC1 — higher, 28.4%
- CCOc1ccc(NC(=O)CSc2nc3c(c(=O)n2-c2ccccc2OC)SCC3)cc1 — higher, 37.5%
- CC1(C)CC(CC(=O)O)C(=O)O1 (centres undefined) — lower, -11.1%
- Cc1nc2ccc(S(=O)(=O)NCC(=O)NCCN3CCCCC3C)cc2s1 (centres undefined) — higher, 5.2%
- Nn1cnnc1N/N=C/c1cc([N+](=O)[O-])c(Cl)cc1Cl — higher, 15.9%
- CCOC(=O)C1(C(F)(F)F)N=C(N(C)C)OC(N(C)C)=N1 — lower, -7.2%
- CC1COC2C(O1)N(S(C)(=O)=O)CCN2S(C)(=O)=O (centres undefined) — lower, -4.9%
- Cc1ccc2oc(=O)c3cnn(CC(=O)N4CCN(c5ccccn5)CC4)c3c2c1 — higher, 10.9%
- Cc1ccc(S(=O)(=O)NCC(=O)N2CCN(c3ccccn3)CC2)cc1 — higher, -1.8%
- NC(=O)C1(N2CCCCC2)CCN(C2CC(=O)N(Cc3ccc(N4CCCC4=O)cc3)C2=O)CC1 (centres undefined) — higher, 22.1%
- CC(C)(O)C#Cc1ccc(C(=O)N2CCC(C(N)=O)(N3CCCCC3)CC2)cc1 — higher, 14.8%
- Cc1nc2nc(COc3ccccc3)[nH]n2c(=O)c1C — lower, -11.1%
- OCCCN1c2ccccc2Nc2nnc(-c3ccccc3)cc21 — higher, 39.5%
- CN(CCO)Cc1csc2ccc(Br)cc12 — lower, -8.9%
- COc1cc(C2C(C(=O)OCCC#N)=C(C)NC3=C2S(=O)(=O)c2ccccc23)cc(OC)c1OC (centres undefined) — higher, 15.8%
- C=CCn1c(CC(=O)Nc2cccc(OC)c2)nnc1SCC(=O)NC1CCCCC1 — lower, -6%
- COc1ccc(N(CC(=O)NC2CCCCC2)S(=O)(=O)c2c(C)[nH]c(=O)[nH]c2=O)cc1 — higher, 11.3%
- Cc1cccc(NC(=O)c2cc(N3C(=O)CCC3=O)ccc2Cl)n1 — higher, 14.7%
- CC1(C)Cc2c(sc3nc(SCC(=O)NCc4ccccc4)n(-c4ccccc4)c(=O)c23)CS1 — higher, 1.8%
- CCOc1ccc(Cn2c(SCCCCC#N)nc3c2c(=O)n(C)c(=O)n3C)cc1OCC — higher, 20.4%
- CCOC(=O)N1CCN(Cc2nc3c(c(=O)n(C)c(=O)n3C)n2Cc2ccccc2)CC1 — higher, 30%
- CCCSc1nc2c(c(=O)n(C)c(=O)n2C)n1Cc1ccc(C)cc1 — higher, 17.6%
- Cn1c(=O)c2c(nc(NCCc3ccccc3)n2Cc2ccccc2)n(C)c1=O — higher, 8.9%
- CCOC(=O)CSc1nc2c(c(=O)n(Cc3ccccc3Cl)c(=O)n2C)n1C — lower, -6%
- CC(C)OCCCNc1nc2c(c(=O)n(Cc3ccccc3F)c(=O)n2C)n1C — higher, 42.7%
- C/C(=N\c1nc2ccccc2n1C)c1cc(Cl)ccc1O — lower, -5.8%
- CCN(CC)c1ccc(/C=N/Nc2nc(C)cc(=O)[nH]2)cc1 — higher, 7.4%
- COc1ccc(CCN(C(=O)COc2ccccc2)c2nc(-c3ccccc3)cs2)cc1OC — higher, 35.3%
- O=C(c1cccs1)N(C(=O)c1cccs1)c1ccccn1 — higher, 23%
- CCOC(=O)c1cc2n(c1C)-c1ccccc1C2=O — higher, 17.8%
- COc1ccc(C(=O)NNC(=O)c2cnccn2)cc1[N+](=O)[O-] — higher, 11.1%
- Cc1cc(C)nc(N2CCN(c3ncnc4c3oc3ccccc34)CC2)n1 — lower, -16.1%
- CCCCOC(=O)Cn1c(=N)n(CCN(CC)CC)c2ccccc21 — lower, -29.6%
- CCOC(=O)CN1C(=O)C(=O)c2cc(C)ccc21 — higher, -2.2%
- Cc1ccccc1NC(=O)Cc1nnc(SCC(=O)N2CCN(c3ccccc3)CC2)n1C — higher, 26.9%
- O=C(Nc1nnc(CCc2ccccc2)s1)C1CCCO1 (centres undefined) — higher, 15.6%
- O=C(Nc1ccc(-c2nnc(-c3ccccc3)o2)cc1)C1CCCO1 (centres undefined) — higher, 17.1%
- Cc1nc(SCC(=O)Nc2cc(C)on2)c2c(C)c(C)sc2n1 — higher, 9.2%
- CCOc1cc(C2C(C(=O)OC)=CN(C3CCCC3)C=C2C(=O)OC)cc(Br)c1O — higher, -1.9%
- CC(=O)c1cc(NC(=O)c2ccccc2)c(=O)oc1/C=C/N(C)C — higher, 0.3%
- CN(C)c1cc(N)c2ccccc2n1 (tested in a mixture with another compound) — lower, -9.5%
- Cc1cc(Nc2ccccc2)n(CCC#N)n1 — lower, -5.9%
- CN1CCN(c2ccc(NC(=O)COc3ccc(Cl)cc3Cl)cc2)CC1 — higher, 17.9%
- Cc1ccc(S(=O)(=O)N2C3C=CC(C3)C2C(=O)O)cc1 (centres undefined) — higher, 10.3%
- CC(C)(C)c1csc(NC2=NS(=O)(=O)c3ccccc32)n1 — higher, 0.4%
- O=S1(=O)C=C(SCCN2CCCC2)c2ccccc21 — higher, 28.3%
- COc1cc2[nH]c(=S)n(CCN3CCCCC3C)c(=O)c2cc1OC (centres undefined) — lower, -5.5%
- O=C1CCCc2c1[nH]c1ccc(Br)cc21 — higher, 15.9%
- Nc1c(-c2ccc(F)cc2)cnc2ncnn12 — lower, -14%
- COC(=O)[C@H](CCSC)NC(=O)Nc1ccc(OC)cc1 — higher, 38%
- COc1cc(/C=C2/C(=O)ON=C2C)ccc1OCc1ccccc1F — higher, 17.5%
- COc1ccccc1CNCc1cccs1 — higher, 31.8%
- Cc1nc2ccccc2cc1OCc1ccc(F)cc1 — higher, 17.6%
- Cn1c(=O)c2c(nc(OCc3cccnc3)n2Cc2ccccc2)n(C)c1=O — higher, 16.8%
- Cc1nnc(SCC(=O)NC2CCCC2)s1 — higher, 19.1%
- Cn1cccc1C(=O)NC(=O)COC(=O)Cc1coc2ccc3ccccc3c12 — higher, 31.8%
- O=c1[nH][nH]c(=O)c2cc(N3CCCC3)ccc12 — higher, 0.9%
- CCOc1ccc(-c2nc(C)sc2CC(=O)O)cc1 — higher, 12.3%
- CCc1nc(C)ccc1OCC(=O)N(CC)CC — higher, 0.2%
- C=CCn1c(COc2ccccc2)nnc1SCC(=O)NCC(=O)OCC — lower, -8.4%
- C=CCn1c(CSc2nc3ccccc3s2)nnc1SCC(=O)NCc1ccco1 — higher, 24.8%
- C=CCn1c(N)cc(=O)nc1SCC(=O)Nc1cccc2ccccc12 — higher, 1%
- CCCCCCn1c(CN2CCCC(C)C2)nc2c1c(=O)n(C)c(=O)n2C (centres undefined) — higher, 2.2%
- CCOC(=O)Nc1ccc2c(c1)N(C(=O)CN1CCN3CCCC3C1)c1ccccc1CC2 (centres undefined) — higher, 18.2%

`CCc1c(C)sc(NC(=O)c2cccs2)c1C(N)=O` was tested, and the inhibition was 84.1% (active).
`O=C(NC1CCCC1)c1ccc(Br)s1` was tested, and the inhibition was 71.3% (active).
With `O=C(COC(=O)c1ccccc1C(=O)c1ccccc1)c1ccco1` the inhibition was 84.4% (active).
With `CCOC(=O)c1cc2occc2n1CC(=O)NC1CCC(C)CC1` (centres undefined) the inhibition was 56.3% (active).
With `CCOC(=O)c1cc2c(ccn2C)n1CC(=O)N1CCC(C)CC1` the inhibition was 55.4% (active).
`Cc1ccnc(N2CCN(C(=O)CSc3nc4ccccc4nc3N3CCCCC3)CC2)c1` was tested, and the inhibition was 79.1% (active).
For `NC(=O)C1(N2CCCCC2)CCN(C(=O)c2ccc(C#Cc3ccccc3)o2)CC1`, the inhibition was 71% (active).
`O=S(N1CCCCCC1)C12CC3CC(CC(C3)C1)C2` (centres undefined) was tested, and the inhibition was 77.6% (active).
For `COc1cccc(-n2c(SCC(=O)NC3CCCCC3)nc3n[nH]c(C)c3c2=N)c1`, the inhibition was 50.9% (active).
With `Cc1cccc(Cn2c(N3CCN(c4ccccc4)CC3)nc3c2c(=O)n(C)c(=O)n3C)c1` the inhibition was 72.8% (active).
`CCOC(=O)CSc1nc2c(c(=O)n(C)c(=O)n2C)n1Cc1ccccc1F` was tested, and the inhibition was 63.1% (active).
With `Cc1cccc(Cn2c(SCCO)nc3c2c(=O)n(C)c(=O)n3C)c1` the inhibition was 51.7% (active).
In the case of `COc1ccc(CN(C(=O)c2cccs2)c2nccs2)cc1OC`, the inhibition is reported as 100% (active).
For `CCCCOC(=O)Cn1c(=O)n(CC(=O)OCCCC)c2cc(C)ccc21`, the inhibition was 55.8% (active).
In the case of `O=C(Nc1cccc(-c2nnc(-c3ccccc3)o2)c1)C1CCCO1` (centres undefined), the inhibition is reported as 71.9% (active).
With `Cc1cc(NC(=O)COc2ccc(Cl)cc2Cl)n(CCC#N)n1` the inhibition was 99.1% (active).
With `CC(C)(C)c1ccc(OC2=CS(=O)(=O)c3ccccc32)cc1` the inhibition was 65.2% (active).
In the case of `Fc1ccccc1COc1ccccc1CNCc1ccncc1`, the inhibition is reported as 96.3% (active).
`c1ccc(COc2ccccc2CNCc2cccnc2)cc1` was tested, and the inhibition was 59.4% (active).
With `C=CCn1c(SCC(=O)NCc2ccccc2)nnc1-c1cc(Br)ccc1O` the inhibition was 91.6% (active).
In the case of `C=CCn1c(SCC(=O)Nc2nc3ccccc3s2)nnc1-c1ccccc1O`, the inhibition is reported as 54.6% (active).
